Assay outcomes as filed in PubChem.
Shown are actives, neighbours in structure and some others; about 2.7% of the full set was active somewhere.
Nrf2 block: Nrf2 qHTS screen for inhibitors; AID 504444, 2011; Potency, µM (top dose mostly 46 µM), actives largely listed as inhibitors; A549 ARE-Fluc reporter, luciferase luminescence, 18-24 h; 360,000 compounds, 2.1% hits; also: nearly all actives have a fitted effect of over 60% in size
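Quantitative HTS in A549 cells stably bearing an antioxidant response element-firefly luciferase construct. Inhibition of Nrf2-driven transcription was scored by luminescence after 18-24 h of compound exposure at 37 °C.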
A549 viability: Nrf2 qHTS screen for inhibitors: counterscreen for cytotoxicity | A549 ARE-Fluc cells, CellTiter-Fluor viability, 18-24 h | Potency, µM (titrated, usually from 46 µM), hits mostly inhibitors | 390,000 compounds, 0.16% hits | AID 504648, 2011
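A549 ARE_Fluc cells in 5% FBS OPTI-MEM were exposed to compounds in concentration-response for 18-24 h at 37 deg C. Viability was read by CellTiter-Fluor fluorescence (Ex 405/Em 525) after 30 min, before the luciferase read.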
IDH1 R132H inh: qHTS for Inhibitors of mutant isocitrate dehydrogenase 1 (IDH1): qHTS. AID 602179, 2012. 390,000 compounds, 0.093% hits. IDH1-R132H enzyme, NADPH consumption, diaphorase/resazurin fluorescence. Potency, µM (series often up to 76.6 µM), hits mostly inhibitors; also: nearly all actives have a fitted effect of over 65% in size
Target sequence (O75874 whole entry R132H, stated change not applied): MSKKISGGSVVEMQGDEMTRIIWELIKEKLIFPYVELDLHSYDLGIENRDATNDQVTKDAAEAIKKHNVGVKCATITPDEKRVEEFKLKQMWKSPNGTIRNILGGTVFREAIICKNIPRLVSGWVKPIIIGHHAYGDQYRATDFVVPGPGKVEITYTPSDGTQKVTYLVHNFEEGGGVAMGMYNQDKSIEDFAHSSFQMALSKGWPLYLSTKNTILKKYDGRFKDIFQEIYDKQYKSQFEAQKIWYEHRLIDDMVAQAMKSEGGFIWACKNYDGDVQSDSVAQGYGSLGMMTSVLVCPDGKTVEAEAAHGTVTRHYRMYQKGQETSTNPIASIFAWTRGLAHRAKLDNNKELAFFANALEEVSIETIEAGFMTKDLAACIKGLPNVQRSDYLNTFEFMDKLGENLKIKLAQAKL
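IDH1-R132H (0.5 ug/mL dispensed) in pH 7.5 Tris buffer was preincubated 30 min with compound, then given a substrate mix of 0.016 mM NADPH and 2 mM alpha-KG for 80 min at room temperature; remaining NADPH was read by diaphorase/resazurin fluorescence.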
Nrf2 ARE act: qHTS of Nrf2 Activators; AREc32 ARE-luciferase reporter (MCF7-derived line), luminescence, 24 h; Potency, µM (titrated, usually from 46.1 µM), hits mostly activators; 410,000 compounds, 0.31% hits; AID 624171, 2012; also: nearly all actives have a fitted effect of over 65% in size
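ARE activation measured as luciferase luminescence (Steady-Glo, 30 min RT) in AREc32_Fluc cells after 24 hr compound exposure at 37 deg C, 5% CO2; cells seeded overnight at 1000/well in OPTI-MEM, 5% FBS.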
LDHA inh: qHTS assay for inhibitors of human lactate dehydrogenase | purified LDHA, NADH/diaphorase-resazurin fluorescence; hits give low values | 480,000 compounds, 0.15% hits | activity change, % (values are at about 110 or 230 µM); in the data active = activity change below about -30%; inconclusive = mostly about -25% to -30%
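Human LDH5 at 2 nM final in Tris HCl pH 7.4 with 0.06 mM NADH and 0.2 mM pyruvate, reacted 5 minutes at room temperature. Remaining NADH coupled via diaphorase/resazurin; resorufin fluorescence read at 0 and 20 minutes, normalized to enzyme-free and DMSO wells.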
ALOX12 inh: Primary qHTS assay for inhibitors of human arachidonate 12S-lipoxygenase (ALOX12): Round 2. Polyunsaturated fatty acid lipoxygenase ALOX12 (Homo sapiens), P18054. purified 12hLO, xylenol orange hydroperoxide absorbance. Potency, µM (series often up to 108 µM), actives largely listed as inhibitors. 580,000 compounds, 1.1% hits
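Purified human 12hLO at 150 nM in 25 mM Hepes, 0.01% Triton X-100, pH 7.0, preincubated 15 min at room temperature with compound. Reaction started with 40 uM arachidonic acid, 30 min at room temperature. Hydroperoxide measured by Fe-xylenol orange, 573/405 nm absorbance ratio.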
A number is an active result; . = inactive; ? = inconclusive; / = no result shown; [ ] = another dose, or the depositor's remark. Unless noted, calls follow the shape of the dose curve; as a rule, active = well fitted curve in the direction sought with a large enough effect; inconclusive = small, poorly fitted or top-dose-only effect, or another doubt; inactive = no such curve, though single readings can be large; an effect the other way counts as inactive or inconclusive.

SMILES	Nrf2 block	A549 viability	IDH1 R132H inh	Nrf2 ARE act	LDHA inh	ALOX12 inh
O=C(NC(=S)Nc1cccc(S(=O)(=O)NC2=NCCC2)c1)c1cc(-c2ccco2)nc2ccccc12	?	.	.	.	.	.
CCN(CC)CCNC(=S)NC(=O)c1cn(-c2ccccc2)nc1-c1ccc(OC)cc1	.	.	.	.	.	45µM
O=C(COc1ccccc1)Nc1nc(-c2ccc(Br)s2)ns1	/	/	/	/	.	.
Cc1ccc(S(=O)(=O)Nc2cccc(C(=O)NC3CCN(Cc4ccccc4)CC3)c2)cc1F	10µM	?	.	.	.	?
COC(=O)c1c(C)[nH]c(C(=O)CSc2nncn2C(C)C)c1C	/	/	/	/	.	.
Cc1cc(C)nc(OC(C(=O)O)C(OCCc2ccccc2)(c2ccc(F)cc2)c2ccc(F)cc2)n1 (stereo not given)	?	.	.	.	.	.
Cc1ccc(/C=C2\SC(=S)N(CCCC(=O)NNC(=O)c3ccccc3O)C2=O)cc1	10.3µM	.	.	.	.	.
Cc1ccc(C(C(=O)NC2CCCC2)N(Cc2ccc(F)cc2)C(=O)c2csnn2)o1 (stereo not given)	.	.	.	.	.	.
CC(C(=O)Nc1cc([N+](=O)[O-])ccc1Cl)N1CCN(c2ccc(O)cc2)CC1 (stereo not given)	.	.	.	.	.	?
Cc1cccc(C(=O)Nc2ccc(NC(=S)NC(=O)c3cccc(Cl)c3)cc2)c1	/	/	/	/	.	17.8µM
NC(=S)N/N=C/c1ccc(-c2ccc([N+](=O)[O-])cc2)o1	.	.	.	.	.	31.6µM
CN(C)S(=O)(=O)c1ccc(C(=O)NCCSc2ccc(Br)cc2)cc1	21µM	?	.	.	.	.
CC(C)CN(/C=N/c1sc2c(c1C#N)CCCCC2)CC(C)C	.	.	.	.	.	.
O=C(OCc1cn([C@@H]2CN(C(=O)C3CCCCC3)[C@@H](c3ccc(Cl)cc3)C[C@H]2O)nn1)c1ccccc1	/	/	.	.	-35.3	.
O=C1NCc2ccccc2CC12CCCN(Cc1ccccc1)C2 (stereo not given)	/	/	/	/	/	.[6.33 µM]
N#Cc1c(O)c2c(-c3ccc(-c4ccccc4O)cc3)csc2[nH]c1=O	/	/	/	/	/	24µM
O=C(NC1CCN(c2cc(C(F)(F)F)ncn2)CC1)c1ccccc1	/	/	/	/	/	45µM
CCOc1ccc(-c2nc(CSCC(=O)N3CCN(c4cccc(C(F)(F)F)c4)CC3)c(C)o2)cc1	/	?	.	.	.	.
CCCSC1=C(C#N)C(c2cccnc2)C(C(=O)OCC)=C(c2ccccc2)N1 (stereo not given)	.	.	?	.	.	.
CC1(C)Cc2c(sc(NC(=O)c3ccco3)c2C(=O)O)CO1	?	.	.	.	-34.5	.
CC1CCCN(C(=O)/C=C/c2cccs2)C1 (stereo not given)	/	/	/	/	.	.
O=C1COc2ccc(OCc3ccccc3)nc2CN1CCOc1ccccc1	/	/	/	/	/	11.2µM
O=S(=O)(NCCc1cn2ccccc2n1)c1ccc(-c2ccccc2)cc1	21µM	.	.	.	.	.
C[C@@H]1O[C@@H](OC[C@H]2O[C@@H](Oc3c(-c4ccc(O)c(O)c4)oc4cc(O)cc(O)c4c3=O)[C@H](O)[C@@H](O)[C@@H]2O)[C@H](O)[C@H](O)[C@H]1O	.	.	.	.	.	.
O=C(c1ccc(C(F)(F)F)nc1)N1CCCC1c1ccncc1 (stereo not given)	/	/	/	/	.	.
SMILES	Nrf2 block	A549 viability	IDH1 R132H inh	Nrf2 ARE act	LDHA inh	ALOX12 inh
CCCCCCSC1=C(C#N)C(=O)NC2(CCCCC2)S1	?	.	.	.	.	45µM
COc1ccc(-c2cnc(OC(C)(C)C)nc2OC(C)(C)C)cc1OC	23.1µM	?	.	.	.	.
CCOc1ccc(-c2nc(CNC(=O)Nc3ccc(C)c(Cl)c3)c(C)o2)cc1	/	/	/	/	.	?
COc1cccc(Nc2nc(-c3ccc4c(c3)CC(C)N4S(C)(=O)=O)cs2)c1 (stereo not given)	/	/	/	/	.	?
CCC/C=N/Nc1nc2ccccc2s1	?	.	.	.	.	39.8µM
C=CCn1c(=O)c2c(nc(-n3nc(C)c(C)c3C)n2CC(=C)C)n(C)c1=O	/	/	/	/	-32	.
CN(C)c1ccc(-c2sc(Nc3ccccc3)n[n+]2-c2ccc(F)cc2)cc1	.	.	.	.	.	45µM
COc1ccccc1OC(C)C(=O)N1CCC(c2nc3ccccc3s2)CC1 (stereo not given)	.	.	.	.	.	.
